From PubChem BioAssay
The source made the active and inactive calls.

Assays:
[1] = biological target: Albumin (Bos taurus) (UniProt P02769); experiment: bovine serum albumin binders on microarray, profiling panel, artefact control for SMM control protein annotation, biochemical, small-molecule microarray, Alexa647 label, 635/667 nm fluorescence (AID 1118); conditions: BSA-A647 binding, fluorescence 635 nm, higher = more signal;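 also: score merges 667 nm emission intensity and signal-to-noise per printed compound spot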
Albumin (Bos taurus), sequence (P02769 whole entry, looked up): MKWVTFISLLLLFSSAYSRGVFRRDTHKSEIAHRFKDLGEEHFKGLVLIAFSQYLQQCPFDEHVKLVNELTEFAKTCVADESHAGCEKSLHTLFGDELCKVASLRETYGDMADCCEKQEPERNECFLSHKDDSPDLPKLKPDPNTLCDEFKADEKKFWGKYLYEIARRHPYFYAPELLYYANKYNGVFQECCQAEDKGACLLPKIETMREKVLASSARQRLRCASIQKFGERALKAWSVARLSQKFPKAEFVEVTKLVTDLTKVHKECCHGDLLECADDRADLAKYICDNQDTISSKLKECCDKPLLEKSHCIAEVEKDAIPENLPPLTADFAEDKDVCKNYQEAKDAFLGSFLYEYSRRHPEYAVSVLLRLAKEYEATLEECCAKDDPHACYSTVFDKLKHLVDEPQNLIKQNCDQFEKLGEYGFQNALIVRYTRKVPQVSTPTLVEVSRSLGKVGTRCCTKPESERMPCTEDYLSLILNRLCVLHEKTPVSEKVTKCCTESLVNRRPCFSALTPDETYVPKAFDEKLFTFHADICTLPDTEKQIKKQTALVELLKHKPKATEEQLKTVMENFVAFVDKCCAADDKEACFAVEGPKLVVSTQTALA

[2] = small-molecule microarray binders of probe aXIP, primary screen, biochemical, NeuroSMM set, 635/667 nm fluorescence (AID 1119); conditions: higher = more signal, called active from +8 up or from −8 down;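 also: probe is the protein aXip251-270 applied at 1 µg/mL to compound-printed slides; binding of probe to printed compounds measured as 667 nm fluorescence plus signal to noise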
[3] = small-molecule binders of probe aNOTCH3, primary screen, biochemical, small-molecule microarray, 635/667 nm fluorescence (AID 1120); conditions: higher = more signal;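 also: probe is a biotin-tagged antibody raised against NOTCH3 rather than NOTCH3 protein; score merges spot fluorescence near 667 nm with spot signal to noise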
[4] = small-molecule binders of probe aNOTCH2, primary screen, biochemical, small-molecule microarray, 635/667 nm fluorescence (AID 1121); conditions: higher = more signal;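 also: score merges feature fluorescence read at 667 nm with its signal to noise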
[5] = biological target: Carbonic anhydrase 2 (Homo sapiens) (UniProt P00918); experiment: CAII small-molecule binders, profiling panel, biochemical, small-molecule microarray, Alexa647-labelled CAII (AID 1122); conditions: CAII-A647 binding fluorescence, higher = more signal
[6] = COS7 lysate on small-molecule microarray, probe aHis, 635 nm (AID 1123); conditions: COS7 cell lysate, fluorescence, higher = more signal;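 also: z-score combines 667nm fluorescence intensity with signal-to-noise per printed compound spot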
[7] = compound binding in COS7 lysate, probe aLAP1, primary screen, cell lysate, small-molecule microarray (AID 1124); conditions: probe aLAP1, fluorescence, higher = more signal;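 also: lysate comes from COS7 cells expressing LAP1 and is applied at 0.3 µg/mL; score merges spot fluorescence near 667 nm with signal-to-noise over triplicate slides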
[8] = system: Sam68 (KHDRBS1); experiment: Sam68 small-molecule binders, primary screen, biochemical, small-molecule microarray, 635 nm fluorescence (AID 1125); conditions: small-molecule microarray binding, higher = more signal;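 also: score merges 667 nm channel intensity with signal to noise over triplicate slides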
[9] = system: Chordin-like protein 2 (CHRDL2); experiment: CHRDL2 small-molecule binders, primary screen, biochemical, small-molecule microarray, 635 nm fluorescence (AID 1126); conditions: small-molecule microarray binding, fluorescence 635 nm; higher = more signal;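 also: printed compound slides probed with Chrdl2 protein at 4 µg/mL for 1 h at 4 C; score merges 667 nm emission intensity with signal to noise over three replicate slides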
[10] = biological target: Concanavalin-A (Canavalia ensiformis) (UniProt P02866); experiment: ConA small-molecule binders, primary screen, artefact control for SMM control protein annotation, biochemical, small-molecule microarray, Alexa647 label, 635 nm (AID 1127); conditions: ConA-A647 binding fluorescence, higher = more signal;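 also: z combines 667 nm emission intensity with signal-to-noise across three replicate slides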
Concanavalin-A (Canavalia ensiformis), sequence (P02866 whole entry, looked up): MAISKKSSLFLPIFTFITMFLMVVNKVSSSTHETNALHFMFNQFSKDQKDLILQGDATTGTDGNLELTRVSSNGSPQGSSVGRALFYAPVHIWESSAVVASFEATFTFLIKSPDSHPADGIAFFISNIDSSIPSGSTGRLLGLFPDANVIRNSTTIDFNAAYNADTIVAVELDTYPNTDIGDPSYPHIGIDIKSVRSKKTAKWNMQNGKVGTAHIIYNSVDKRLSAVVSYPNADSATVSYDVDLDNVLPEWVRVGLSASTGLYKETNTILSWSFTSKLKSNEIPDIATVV

[11] = anti-His antibody binders, primary screen, artefact control for SMM control protein annotation, biochemical, small-molecule microarray, 635 nm fluorescence (AID 1128); conditions: anti-His Alexa647 antibody binding, higher = more signal;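 also: score merges feature fluorescence with signal-to-noise for each printed compound spot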
[12] = system: Human papillomavirus type 1a E7 protein (residues 1-88); experiment: HPV1a E7 small-molecule binders, primary screen, biochemical, small-molecule microarray, residues 1-88, 635 nm (AID 1129); conditions: small-molecule microarray binding, fluorescence 635 nm; higher = more signal
[13] = biological target: Focal adhesion kinase 1 (Homo sapiens) (UniProt Q05397); experiment: small-molecule microarray binders of FAK, primary screen, biochemical, 635/667 nm fluorescence, BSA, DTT (AID 1130); conditions: PTK2 binding, 635 nm fluorescence, higher = more signal;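 also: composite of spot emission at 667 nm and signal to noise over triplicate slides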
Focal adhesion kinase 1 (Homo sapiens), sequence (Q05397 whole entry, looked up): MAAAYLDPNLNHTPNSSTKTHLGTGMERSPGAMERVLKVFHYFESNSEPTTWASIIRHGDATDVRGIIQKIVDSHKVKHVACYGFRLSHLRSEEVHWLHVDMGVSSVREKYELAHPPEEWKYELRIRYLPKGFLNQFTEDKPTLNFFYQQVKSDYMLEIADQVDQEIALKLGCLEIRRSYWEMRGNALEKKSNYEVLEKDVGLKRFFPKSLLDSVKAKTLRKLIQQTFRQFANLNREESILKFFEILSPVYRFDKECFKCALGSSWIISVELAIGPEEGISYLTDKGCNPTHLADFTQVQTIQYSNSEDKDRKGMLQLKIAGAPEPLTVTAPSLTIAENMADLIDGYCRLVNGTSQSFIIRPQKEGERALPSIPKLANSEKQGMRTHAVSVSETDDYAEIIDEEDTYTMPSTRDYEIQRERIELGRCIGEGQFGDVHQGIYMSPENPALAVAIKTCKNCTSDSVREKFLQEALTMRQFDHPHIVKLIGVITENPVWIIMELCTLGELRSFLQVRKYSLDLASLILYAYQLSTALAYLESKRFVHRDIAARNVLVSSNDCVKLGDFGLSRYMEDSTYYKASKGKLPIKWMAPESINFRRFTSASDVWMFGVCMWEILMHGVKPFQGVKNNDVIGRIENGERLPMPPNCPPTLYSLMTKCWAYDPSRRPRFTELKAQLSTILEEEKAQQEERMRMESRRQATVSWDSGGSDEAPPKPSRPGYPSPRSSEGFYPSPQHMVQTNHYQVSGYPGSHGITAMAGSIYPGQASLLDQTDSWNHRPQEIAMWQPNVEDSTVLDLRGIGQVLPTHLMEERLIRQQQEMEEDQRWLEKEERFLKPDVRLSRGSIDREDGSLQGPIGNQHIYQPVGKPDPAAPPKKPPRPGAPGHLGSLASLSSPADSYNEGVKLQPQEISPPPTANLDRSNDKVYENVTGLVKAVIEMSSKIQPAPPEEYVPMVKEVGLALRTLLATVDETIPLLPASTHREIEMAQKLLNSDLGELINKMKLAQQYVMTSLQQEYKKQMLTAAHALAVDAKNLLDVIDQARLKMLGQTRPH

[14] = system: Fibrinogen (Alexa647-labelled); experiment: fibrinogen binders on compound microarrays, profiling panel, artefact control for SMM control-protein annotation, biochemical, small-molecule microarray, 635/667 nm fluorescence (AID 1131); conditions: fibrinogen-A647 binding fluorescence, higher = more signal;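 also: z-score merges 667 nm fluorescence with per-spot signal-to-noise over triplicate slides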
[15] = biological target: Follistatin (Homo sapiens) (UniProt P19883); experiment: follistatin binders on small-molecule microarrays, primary screen, biochemical, small-molecule microarray, 635/667 nm fluorescence (AID 1132); conditions: FST binding, 635 nm fluorescence, higher = more signal
Follistatin (Homo sapiens), sequence (P19883 whole entry, looked up): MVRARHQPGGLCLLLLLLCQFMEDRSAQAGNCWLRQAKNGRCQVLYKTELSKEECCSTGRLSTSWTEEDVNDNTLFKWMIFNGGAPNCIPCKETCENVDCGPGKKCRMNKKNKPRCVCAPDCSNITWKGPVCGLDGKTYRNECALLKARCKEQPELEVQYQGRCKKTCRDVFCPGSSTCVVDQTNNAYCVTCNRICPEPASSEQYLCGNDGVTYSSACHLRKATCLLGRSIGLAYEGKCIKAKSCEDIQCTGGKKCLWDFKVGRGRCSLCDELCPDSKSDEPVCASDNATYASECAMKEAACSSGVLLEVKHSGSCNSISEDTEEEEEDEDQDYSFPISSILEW

[16] = biological target: Fibroblast growth factor 2 (Homo sapiens) (UniProt P09038); experiment: FGF2 binders on small-molecule microarrays, primary screen, biochemical, small-molecule microarray, 635/667 nm fluorescence (AID 1133); conditions: small-molecule microarray binding, FGF2, fluorescence 635/667; higher = more signal
Fibroblast growth factor 2 (Homo sapiens), sequence (P09038 whole entry, looked up): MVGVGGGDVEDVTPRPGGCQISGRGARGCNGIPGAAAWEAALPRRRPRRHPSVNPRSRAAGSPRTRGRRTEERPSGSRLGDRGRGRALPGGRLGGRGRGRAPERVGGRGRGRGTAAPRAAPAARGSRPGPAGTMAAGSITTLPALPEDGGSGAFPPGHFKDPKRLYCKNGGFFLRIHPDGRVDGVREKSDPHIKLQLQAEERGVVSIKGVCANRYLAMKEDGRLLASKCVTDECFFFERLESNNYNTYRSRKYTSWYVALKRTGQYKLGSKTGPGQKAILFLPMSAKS

[17] = mitochondrial membrane potential change in A549 cells, profiling panel, cell-based, JC-1 fluorescence, basal, 24 h, 100 nL (AID 1138); conditions: higher = more signal;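 also: A549 lung adenocarcinoma cells under basal conditions with no added stimulus; test concentration not given here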
[18] = system: Lefty1; experiment: Lefty1 binders on small-molecule microarrays, primary screen, biochemical, small-molecule microarray, 635/667 nm fluorescence (AID 1139); conditions: small-molecule microarray binding, fluorescence 635/667; higher = more signal
[19] = system: wheat germ agglutinin (Triticum aestivum), Alexa647-labelled; experiment: wheat germ agglutinin binders on compound microarrays, profiling panel, artefact control for SMM control-protein annotation, biochemical, small-molecule microarray, 635/667 nm fluorescence (AID 1140); conditions: WGA-A647 binding, 635 nm fluorescence, higher = more signal;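 also: score merges 667 nm feature emission with signal to noise over triplicate slides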
[20] = biological target: Luciferin 4-monooxygenase (Photinus pyralis) (UniProt P08659); experiment: firefly luciferase enzyme inhibitors, primary screen, biochemical, luminescence, purified enzyme, 2006 set (AID 1141); conditions: SteadyGlo luminescence, 30 min, higher = more signal, called active from +8 up or from −8 down;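 also: cell-free assay with purified firefly luciferase at 100 ng per well in PBS; test concentration not given here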
Luciferin 4-monooxygenase (Photinus pyralis), sequence (P08659 whole entry, looked up): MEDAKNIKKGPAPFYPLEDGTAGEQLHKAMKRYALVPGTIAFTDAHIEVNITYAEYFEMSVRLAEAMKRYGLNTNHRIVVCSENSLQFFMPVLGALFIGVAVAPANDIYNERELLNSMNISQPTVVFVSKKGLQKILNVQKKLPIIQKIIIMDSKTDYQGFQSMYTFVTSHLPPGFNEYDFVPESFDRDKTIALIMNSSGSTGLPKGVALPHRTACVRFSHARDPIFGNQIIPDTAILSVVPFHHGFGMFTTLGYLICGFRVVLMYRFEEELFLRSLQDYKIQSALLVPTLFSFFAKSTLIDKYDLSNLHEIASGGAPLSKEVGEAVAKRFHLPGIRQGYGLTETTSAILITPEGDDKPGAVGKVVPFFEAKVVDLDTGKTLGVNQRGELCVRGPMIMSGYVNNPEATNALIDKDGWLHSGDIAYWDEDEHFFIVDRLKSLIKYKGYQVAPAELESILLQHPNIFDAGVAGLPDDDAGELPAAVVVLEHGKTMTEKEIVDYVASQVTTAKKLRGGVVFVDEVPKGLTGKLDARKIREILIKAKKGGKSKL

Structure (SMILES) | composite z-score [1] | composite Z-score [2] | composite z-score [3] | composite z-score [4] | composite z-score [5] | composite z-score [6] | composite z-score [7] | composite z-score [8] | composite z-score [9] | composite z-score [10] | composite z-score [11] | composite z-score [12] | composite z-score [13] | composite z-score [14] | composite z-score [15] | composite z-score [16] | z-score [17] | composite z-score [18] | composite z-score [19] | z-score [20]
COC(=O)c1c(CC[C@@H](CO)NC(=O)N[C@@H](Cc2ccccc2)Cn2cc(-c3ccccn3)nn2)oc(C(=O)N2CCOCC2)c1C(=O)OC | 0.15 | 0.255 (inactive) | 0.0562 | -0.0928 | 0.696 | 0.0795 | -0.425 | -0.23 | -0.488 | -0.376 | -0.241 | -0.341 | 0.384 | -0.405 | 0.57 | -0.129 | -0.187 | 0.795 | 0 | 1.1 (inactive)
[N-]=[N+]=Nc1ccccc1C[C@@]1(C(=O)N2CCCCC2)N=C(c2ccc(OCCCO)cc2)O[C@@H]1c1ccccc1N=[N+]=[N-] | 0.998 | 0.203 (inactive) | 0.384 | 0.0564 | 0.299 | 1.33 | 0.158 | 1.32 | -0.501 | 1.12 | 2.17 | 1.19 | 0.362 | 0.98 | 1.29 | 0.592 | -1.21 | -0.271 | 1.3 | -2.39 (inactive)
C=C(CCCC)/C(=C/C[C@H](OC(C)=O)c1ccc(OCCO)cc1)c1cnc2ccccc2c1 | 0.466 | 0.0474 (inactive) | 0.116 | -0.108 | 0.471 | 1.2 | 0.117 | 1.31 | 1.05 | 0.817 | 0.91 | 0.78 | -0.115 | 0.387 | 0.735 | 0.623 | 0.649 | 1.15 | 0.869 | -0.126 (inactive)
O=C1O[C@@H](c2ccccc2)[C@@H](c2ccccc2)N2[C@@H](c3ccc(OCCO)cc3)[C@]3(C(=O)Nc4ccc(C#CCCO)cc43)[C@@H](C(=O)NC[C@H](O)c3ccccc3)[C@H]12 | -0.517 | 1.23 (inactive) | 0.138 | -0.143 | 0.165 | 1.66 | 0.822 | 1.26 | 0.891 | 1.07 | 0.797 | 1.17 | 0.947 | 0.668 | 1.34 | 1.01 | 0.225 | 0.958 | 0.356 | -1.15 (inactive)
CC(c1ccccc1)C(O)C1C=CC2C(=O)N(C)C(=O)C2N1NC(=O)OC(C)(C)C (stereo not given) | 0.974 | 0.741 (inactive) | 0.148 | -0.0159 | 0.695 | 2.53 | 0.857 | 1.3 | -0.338 | 1.12 | 0.79 | 1.21 | 0.235 | 1.03 | 0.696 | 0.0621 | -0.422 | -0.271 | 0.939 | -0.934 (inactive)
